Screen size: about 340,000 compounds; about 1,000 (0.29%) were called active. Cut-off read from the data, not from the text of the source: inconclusive = inhibition above about 29% without an active follow-up result; inactive = below that. The list is a sample of the results. Potency and affinity values are given separately.
Target: Genome polyprotein (Dengue virus type 2 (strain 16681-PDK53)) (UniProt P29991)
Experiment: flavivirus cap methylation enzyme inhibition – biochemical, confirmation dose response, primary screen (AID 588689)
Conditions: Dengue-2 NS5 methyltransferase capping enzyme assay, at 25 µM, stronger effect = higher value
[1] = measured here: pilot screen replicate inhibition

Chain of Genome polyprotein (Dengue virus type 2 (strain 16681-PDK53)) (P29991 whole entry, looked up): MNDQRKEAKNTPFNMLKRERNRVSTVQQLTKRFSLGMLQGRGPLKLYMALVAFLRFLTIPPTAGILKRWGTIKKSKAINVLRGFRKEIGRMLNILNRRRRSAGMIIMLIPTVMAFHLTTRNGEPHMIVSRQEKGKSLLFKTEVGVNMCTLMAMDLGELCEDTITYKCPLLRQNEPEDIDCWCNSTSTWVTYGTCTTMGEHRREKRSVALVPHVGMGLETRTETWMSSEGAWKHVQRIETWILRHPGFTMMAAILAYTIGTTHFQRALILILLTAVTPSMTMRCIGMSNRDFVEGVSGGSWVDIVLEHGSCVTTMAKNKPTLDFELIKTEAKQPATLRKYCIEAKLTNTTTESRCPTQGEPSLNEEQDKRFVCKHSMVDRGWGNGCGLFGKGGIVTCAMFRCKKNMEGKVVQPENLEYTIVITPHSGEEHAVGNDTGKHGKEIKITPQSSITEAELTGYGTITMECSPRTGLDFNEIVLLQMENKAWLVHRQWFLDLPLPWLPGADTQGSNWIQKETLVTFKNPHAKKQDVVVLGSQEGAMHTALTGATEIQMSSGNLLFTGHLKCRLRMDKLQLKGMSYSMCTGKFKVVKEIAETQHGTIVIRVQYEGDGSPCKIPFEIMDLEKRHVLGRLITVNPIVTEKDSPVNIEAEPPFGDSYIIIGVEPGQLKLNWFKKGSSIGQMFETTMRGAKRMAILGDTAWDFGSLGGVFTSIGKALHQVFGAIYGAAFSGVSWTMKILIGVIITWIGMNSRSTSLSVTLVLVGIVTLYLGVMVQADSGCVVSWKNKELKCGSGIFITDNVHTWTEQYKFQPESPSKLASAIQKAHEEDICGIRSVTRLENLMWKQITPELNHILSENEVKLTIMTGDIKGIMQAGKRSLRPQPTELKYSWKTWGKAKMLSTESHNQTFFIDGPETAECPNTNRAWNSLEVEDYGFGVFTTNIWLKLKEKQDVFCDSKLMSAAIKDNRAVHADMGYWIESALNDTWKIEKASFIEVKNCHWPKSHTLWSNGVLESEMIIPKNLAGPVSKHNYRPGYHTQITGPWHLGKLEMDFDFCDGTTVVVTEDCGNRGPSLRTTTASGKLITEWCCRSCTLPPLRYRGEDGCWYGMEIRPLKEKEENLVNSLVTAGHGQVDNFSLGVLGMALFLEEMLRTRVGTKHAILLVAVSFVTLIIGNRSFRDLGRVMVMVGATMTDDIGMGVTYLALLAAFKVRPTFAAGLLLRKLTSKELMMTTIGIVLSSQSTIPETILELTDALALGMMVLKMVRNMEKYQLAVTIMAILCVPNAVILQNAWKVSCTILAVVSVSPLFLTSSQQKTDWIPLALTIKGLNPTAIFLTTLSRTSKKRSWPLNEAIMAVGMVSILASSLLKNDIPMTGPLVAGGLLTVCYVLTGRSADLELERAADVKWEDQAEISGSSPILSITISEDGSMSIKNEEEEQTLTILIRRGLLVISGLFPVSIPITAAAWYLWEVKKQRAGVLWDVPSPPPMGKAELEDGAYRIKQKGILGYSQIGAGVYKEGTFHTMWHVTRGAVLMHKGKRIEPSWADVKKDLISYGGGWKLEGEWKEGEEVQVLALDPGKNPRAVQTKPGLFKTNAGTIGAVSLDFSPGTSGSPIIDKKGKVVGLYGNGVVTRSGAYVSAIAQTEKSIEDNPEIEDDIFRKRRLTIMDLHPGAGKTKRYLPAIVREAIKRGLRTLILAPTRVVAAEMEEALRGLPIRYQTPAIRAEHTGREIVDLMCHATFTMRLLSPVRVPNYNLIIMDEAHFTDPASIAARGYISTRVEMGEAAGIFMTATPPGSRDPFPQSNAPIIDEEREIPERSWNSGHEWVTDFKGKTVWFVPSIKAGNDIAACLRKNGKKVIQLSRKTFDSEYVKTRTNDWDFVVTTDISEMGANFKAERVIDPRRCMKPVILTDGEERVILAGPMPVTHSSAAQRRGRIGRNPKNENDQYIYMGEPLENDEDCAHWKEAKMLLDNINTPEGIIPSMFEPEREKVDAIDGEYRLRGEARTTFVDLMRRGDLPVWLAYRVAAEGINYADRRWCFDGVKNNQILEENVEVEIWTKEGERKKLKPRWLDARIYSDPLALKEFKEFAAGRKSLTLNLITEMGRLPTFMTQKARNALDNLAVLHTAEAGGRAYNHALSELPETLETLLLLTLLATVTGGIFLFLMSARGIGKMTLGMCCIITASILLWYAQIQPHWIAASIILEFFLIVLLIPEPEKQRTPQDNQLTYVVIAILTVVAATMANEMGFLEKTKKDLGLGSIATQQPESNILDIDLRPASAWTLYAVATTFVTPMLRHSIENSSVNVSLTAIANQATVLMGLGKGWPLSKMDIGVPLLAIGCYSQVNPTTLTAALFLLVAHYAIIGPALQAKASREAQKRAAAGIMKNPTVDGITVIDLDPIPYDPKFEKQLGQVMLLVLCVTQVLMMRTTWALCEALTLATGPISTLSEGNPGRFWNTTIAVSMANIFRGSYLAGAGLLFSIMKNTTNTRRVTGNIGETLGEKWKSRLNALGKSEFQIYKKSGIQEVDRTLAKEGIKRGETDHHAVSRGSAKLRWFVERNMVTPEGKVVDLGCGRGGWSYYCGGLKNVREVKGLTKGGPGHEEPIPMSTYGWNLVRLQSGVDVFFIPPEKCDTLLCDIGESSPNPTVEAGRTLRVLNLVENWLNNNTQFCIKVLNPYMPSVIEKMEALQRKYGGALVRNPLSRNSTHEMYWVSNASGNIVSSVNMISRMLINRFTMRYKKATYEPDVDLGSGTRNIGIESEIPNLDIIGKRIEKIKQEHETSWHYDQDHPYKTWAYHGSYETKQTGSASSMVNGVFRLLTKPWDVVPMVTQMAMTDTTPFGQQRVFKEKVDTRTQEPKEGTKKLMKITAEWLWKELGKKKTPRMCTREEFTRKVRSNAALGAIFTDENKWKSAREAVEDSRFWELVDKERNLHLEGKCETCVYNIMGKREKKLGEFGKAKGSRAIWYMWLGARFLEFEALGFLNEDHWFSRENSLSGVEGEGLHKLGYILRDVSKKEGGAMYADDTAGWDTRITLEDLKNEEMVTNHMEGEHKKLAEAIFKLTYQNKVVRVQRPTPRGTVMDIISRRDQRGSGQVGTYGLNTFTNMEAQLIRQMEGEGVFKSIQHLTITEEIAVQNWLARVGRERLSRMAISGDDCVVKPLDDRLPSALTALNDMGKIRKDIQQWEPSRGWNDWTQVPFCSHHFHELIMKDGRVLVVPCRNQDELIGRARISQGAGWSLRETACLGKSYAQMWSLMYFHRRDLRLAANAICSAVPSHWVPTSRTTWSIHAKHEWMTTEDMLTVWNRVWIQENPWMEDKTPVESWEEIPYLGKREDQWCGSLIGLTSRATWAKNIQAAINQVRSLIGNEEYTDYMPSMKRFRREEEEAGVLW

Row | SMILES | inhibition | inhibition [1] [%]
1 | COc1cc2c(cc1OC)CC(C(=O)NCc1ccccc1)NC2 (centres undefined) | -4.57% (inactive) | –
2 | O=C(C1CCCN(S(=O)(=O)c2ccccc2)C1)N1CCN(c2ccccc2)CC1 (centres undefined) | -6.74% (inactive) | –
3 | CCN(CC)C(=O)C1CCCN(C(=O)Nc2ccccc2)C1 (centres undefined) | -0.8% (inactive) | –
4 | CN(/N=C/c1ccc2c(c1)OCO2)c1ccccc1 | -8.15% (inactive) | –
5 | COc1cccc(-c2ncc3ccccc3c2COC(=O)c2cccs2)c1 | -7.94% (inactive) | –
6 | O=C(c1ccco1)N1CCN(S(=O)(=O)c2cccc(C(F)(F)F)c2)CC1 | 0% (inactive) | –
7 | O=C(Nc1ccccc1)c1ccc2nc(-c3ccco3)c(-c3ccco3)nc2c1 | 44.6% (inactive) | –
8 | O=C(c1ccc2nc(-c3ccco3)c(-c3ccco3)nc2c1)N1CCN(c2ccccc2)CC1 | 0% (inactive) | –
9 | CCc1nc2ccc(C(=O)NCc3ccco3)cc2nc1CC | -6.11% (inactive) | –
10 | O=C(c1ccccc1)c1ccc2nc(-c3ccco3)c(-c3ccco3)nc2c1 | 51.1% (inactive) | –
11 | Cc1nc2ccc(C(=O)O)cc2nc1C | -2.96% (inactive) | –
12 | COc1ccc(-c2nc3ccc(C(=O)NCCCN4CCOCC4)cc3nc2-c2ccc(OC)cc2)cc1 | -9.54% (inactive) | –
13 | O=C(O)c1ccc2nc(-c3ccccc3)c(-c3ccccc3)nc2c1 | -2.57% (inactive) | –
14 | O=C(NCCc1ccccc1)c1ccc2nccnc2c1 | 0% (inactive) | –
15 | Cc1ccc(NC2CCCN(C(=O)c3cn4cc(Cl)ccc4n3)C2)cc1C (centres undefined) | 3.88% (inactive) | –
16 | COc1ccccc1N1CCN(CC(=O)Nc2ccc(CN3CCCCC3)cc2)CC1 | -7.05% (inactive) | –
17 | CC1=C(C#N)C(c2ccc(O)cc2)C2=C(CCCC2=O)N1 (centres undefined) | 0% (inactive) | –
18 | COc1ccc2cc(C3(C)NC(=O)N(CC(=O)NCCC4=CCCCC4)C3=O)ccc2c1 (centres undefined) | -6.89% (inactive) | -2.13
19 | Cc1cc(C)cc(NC(=S)NC2CC3CCCC(C2)N3C2CC2)c1 (centres undefined) | -10.8% (inactive) | –

Row | SMILES | inhibition | inhibition [1] [%]
20 | Cc1cc(C(F)(F)F)nn1CC(=O)N1CCOCC1 | -2.05% (inactive) | –
21 | CC(=O)N1C(=S)NC(=O)/C1=C1/C(=O)N(CC(=O)Nc2cccc(C)c2)c2ccccc21 | -2.91% (inactive) | –
22 | O=C(CN1C(=O)CNC1=O)Nc1cccc(C(F)(F)F)c1 | -1.61% (inactive) | –
23 | Cc1cccc(NC(=O)CN2C(=O)/C(=C3\SC(=S)N(CC4CCCO4)C3=O)c3ccccc32)c1 (centres undefined) | -5.35% (inactive) | –
24 | O=C(CN1C(=O)/C(=C2\SC(=S)N(C3CCS(=O)(=O)C3)C2=O)c2ccccc21)Nc1ccccc1 (centres undefined) | -1.82% (inactive) | –
25 | COc1ccc(NC(=O)CN2C(=O)/C(=C3\SC(=S)N(CCC(=O)O)C3=O)c3ccccc32)cc1 | 2.68% (inactive) | –
26 | CCN1C(=O)C(=O)N(CC(=O)Nc2cccc(C(F)(F)F)c2)C1=O | 6.2% (inactive) | –
27 | CCO[C@H]1OC(C(=O)O)=C[C@@H](c2cn(C(C)=O)c3ccccc23)[C@@H]1CCCO | -0.8% (inactive) | –
28 | Cc1ccccc1C(=O)NCCNC(=O)c1ccccn1 | 4.99% (inactive) | –
29 | O=C(CSc1ccc(F)cc1)Nc1ccc(N2CCOCC2)c(Cl)c1 | -4.54% (inactive) | –
30 | CC(=O)N1CCN(CC(=O)Nc2ccccc2C(=O)NCc2ccc(C)cc2)CC1 | -0.89% (inactive) | –
31 | Cc1ccc(OCC(=O)OCC(=O)Nc2ccc3c(c2)OCO3)cc1C | -3.82% (inactive) | –
32 | Cc1cc(C(=O)OCC(=O)NCc2ccc(Cl)cc2Cl)c(C)o1 | -0.73% (inactive) | –
33 | Clc1ccc(CN2CCSCC2)c(Cl)c1 | -3.29% (inactive) | 2.1
34 | C=C(C)c1cccc(C(C)(C)NC(=O)N2CCCC(C)C2)c1 (centres undefined) | -4.84% (inactive) | –
35 | Cc1cc(=O)[nH]c(N/N=C/c2cc(C)n(CC(F)(F)F)c2C)n1 | 1.74% (inactive) | –
36 | CC1CCN(C(=S)c2cn(Cc3ccc(F)cc3)c3ccccc23)CC1 | -6.61% (inactive) | –
37 | COCCN(C(=O)c1csnn1)C(C(=O)NC(C)(C)C)c1cccc(OC)c1 (centres undefined) | 0% (inactive) | –
38 | N#Cc1cc(N2CCCCC2)c([N+](=O)[O-])cc1C#N | -5.36% (inactive) | –

Row | SMILES | inhibition | inhibition [1] [%]
39 | O=[N+]([O-])c1cc(F)c(N2CCCCC2)cc1N1CCOCC1 | -8.91% (inactive) | –
40 | O=C(NCc1ccccc1Cl)C(=O)NCC1OCCN1S(=O)(=O)c1ccc(F)cc1 (centres undefined) | -4.82% (inactive) | –
41 | CCc1ccc2c(c1)C(=O)C(=O)N2CCS(=O)(=O)c1ccccc1 | -11.6% (inactive) | –
42 | O=C(O)C(Cc1ccccc1)N1C(=O)/C(=C/c2ccccc2)SC1=S (centres undefined) | 15.5% (inactive) | –
43 | COc1ccc(/C=C2\SC(=S)N(C(Cc3ccccc3)C(=O)O)C2=O)cc1 (centres undefined) | 20.7% (inactive) | –
44 | COc1cccc(/C=C2/SC(=S)N(CCCC(=O)Nc3ccc(O)cc3)C2=O)c1 | -5.15% (inactive) | –
45 | O=C(O)C(Cc1ccccc1)N1C(=O)/C(=C/c2cccnc2)SC1=S (centres undefined) | 8.37% (inactive) | –
46 | COc1cc2c(=O)[nH]c3cc([N+](=O)[O-])ccc3c2cc1[N+](=O)[O-] | 8.05% (inactive) | –
47 | CCC(=O)Nc1nnc(Cc2ccccc2)s1 | 1.61% (inactive) | –
48 | CCN(CC)CCN1C(=O)C(=O)/C(=C(/O)c2ccc(S(=O)(=O)N3CCOCC3)cc2)C1c1ccc(Cl)cc1 (centres undefined) | -6.64% (inactive) | –
49 | O=S(=O)(Nc1cccc2ccccc12)c1cccs1 | -1.29% (inactive) | –
50 | COc1ccccc1NS(=O)(=O)c1cccs1 | 0% (inactive) | –
51 | O=C(CN1C(=O)/C(=C\c2cccc(Br)c2)Oc2ccccc21)NCCCN1CCOCC1 | 0.88% (inactive) | –
52 | O=C(CCCN1C(=O)/C(=C/c2ccccc2Cl)SC1=S)NNC(=O)c1ccccc1 | 8.33% (inactive) | –
53 | Cc1cc(NC(=O)CN2C(=O)/C(=C/c3ccccc3F)SC2=S)no1 | 2.68% (inactive) | –
54 | O=C1/C(=C\c2cccc([N+](=O)[O-])c2O)SC(=S)N1Cc1ccccc1 | 32.5% (inactive) | –
55 | O/N=C/c1cc(Br)ccc1OCc1ccccc1F | 8.73% (inactive) | –
56 | O=C(CN1C(=O)/C(=C/c2cccc(Br)c2)SC1=S)N1CCCC1 | -5.1% (inactive) | –
57 | CCN1C(=O)C(=Cc2cccc(OC)c2Oc2ccc([N+](=O)[O-])cc2[N+](=O)[O-])SC1=S | -1.31% (inactive) | –

Reference: PubChem BioAssay AID588689 (Southern Research Specialized Biocontainment Screening …, 2011)
